Bioassay records (PubChem)
Most compounds without a hit are left out; they make up all but 3.1% or so of the library.
esBAF inh: blocks esBAF chromatin remodeling in mouse ES cells | AID 602393 | hit rate 2% among 350,000 | reporter increase, % at 12.5 µM | Bmi1-luciferase knock-in reporter, 24 h; 100% = twice the neutral-well signal; in the data active means activation above about 40%; inconclusive means no clear call, values can overlap the other calls;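 further: 0% = median of the plate's neutral control wells and 100% = double that signal; a rise in the Bmi1 reporter signal indicates esBAF inhibition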
Rtt109 HAT inh: blocks Candida albicans Rtt109/Vps75 acetyltransferase activity | inhibition, % at 34.9 µM | purified Rtt109/Vps75, ThioGlo CoA-SH fluorescence, 4 h | AID 540336 | Q5AAJ8 | hit rate 0.16% among 330,000;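 active means inhibition of at least 50% in every replicate; inconclusive means best replicate reaches 50% inhibition but some replicates fall short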
Target sequence (Q5AAJ8 whole entry, looked up): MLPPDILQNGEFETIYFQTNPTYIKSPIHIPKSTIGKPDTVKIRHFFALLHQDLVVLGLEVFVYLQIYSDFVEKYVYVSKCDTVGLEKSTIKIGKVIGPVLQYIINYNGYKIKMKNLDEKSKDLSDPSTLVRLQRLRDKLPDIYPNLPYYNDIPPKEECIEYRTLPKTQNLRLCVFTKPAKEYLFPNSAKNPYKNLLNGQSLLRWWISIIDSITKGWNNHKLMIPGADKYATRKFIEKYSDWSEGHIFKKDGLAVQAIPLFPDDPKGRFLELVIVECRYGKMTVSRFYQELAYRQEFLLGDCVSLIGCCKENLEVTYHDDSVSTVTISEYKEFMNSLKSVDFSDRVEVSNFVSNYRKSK
Wnt bcat act: Wnt/beta-catenin pathway activation. Wnt/beta-catenin reporter cell assay, activator, plate reader. activation, % at 9.35 µM. hit rate 1.2% among 300,000; in the data active means activation above about 30%, passing the limit was not always enough; inconclusive means no clear call, values can overlap the other calls;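 further: 0% = neutral control wells and 100% = positive control wells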
MITF TRPM1 HTS: MITF TRPM1 promoter activation in melanoma cells; SK-MEL-5 TRPM1-promoter luciferase, 24 h; % of positive control, neutral wells = 0; activation, % at 12.5 µM; hit rate 0.75% among 300,000;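 active means mean activation of at least 80% with every replicate also reaching 80%; inconclusive means mean reaches 80% but some replicate falls short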;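 further: 0% = neutral control wells and 100% = parthenolide positive control wells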
C2C12 statin: suppressors of simvastatin-induced myotoxicity in C2C12 myotubes; ATP luminescence, 48 h; scaled: DMSO 0, geranylgeraniol control 100; rescue of ATP level, % at 7.49 µM; hit rate 0.78% among 330,000;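 active means mean ATP rescue above about 67%, or every replicate alone reaching that limit, limit read from the data, passing the limit was not always enough; inconclusive means no clear call, values can overlap the other calls; inactive means mean under the limit and some replicate under it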;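 further: myotubes were challenged with 10 µM simvastatin during compound exposure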
* hit, by the source's call; u = inconclusive; x = no result given.

SMILES | esBAF inh | Rtt109 HAT inh | Wnt bcat act | MITF TRPM1 HTS | C2C12 statin
CCCC#Cc1ccc2c(c1)O[C@@H](CN(C)Cc1ccc3c(c1)OCO3)[C@@H](C)CN([C@H](C)CO)S2(=O)=O | -29.0 | x | x | x | 5.2
COc1c(C)cccc1C(=O)Nc1ccc(N2CCN(S(C)(=O)=O)CC2)cc1 | u | 18.3 | 27.2 | x | x
COc1ccc(OCCN2C(=O)c3cccc(N)c3C2=O)cc1 | 37.6 | 7.3 | 2.2 | 87.7* | 11.9
COc1cccc(/C=N/Nc2nc3ccccc3[nH]2)c1O | 62.1* | -8.4 | 17.5 | -16.6 | 2.2
Cc1noc(C)c1NC(=O)N(C)C[C@@H]1Oc2ccc(NC(=O)Cc3cn(C)c4ccccc34)cc2C(=O)N([C@H](C)CO)C[C@H]1C | -6.5 | x | x | x | -15.7
Cc1cc(-c2ccc3c(c2)COc2c4ccccc4nn2-3)on1 | 5.7 | 3.8 | 45.0* | 64.0 | -18.7
COc1ccc(OC)c(S(=O)(=O)N(C(C)=O)c2ccc3oc(=O)sc3c2)c1 | x | -4.2 | -0.6 | 10.1 | x
Cc1noc(C)c1S(=O)(=O)Nc1ccc2c(c1)C(=O)N([C@H](C)CO)C[C@@H](C)[C@H](CN(C)Cc1ccncc1)OCCCC[C@@H](C)O2 | -2.4 | x | x | x | x
Cc1ccc(Nc2nc(N)nc(COC(=O)c3ccc(Br)o3)n2)cc1 | 28.7 | -6.7 | -4.8 | 47.7 | 10.4
COc1cc(SC)ccc1C(=O)Nc1ccc(OCC(=O)N2CCOCC2)cc1 | 17.3 | 3.9 | -4.1 | 82.5* | -6.3
O=C(Nc1ccc(S(=O)(=O)N2CCCCCC2)cc1)c1ccco1 | 33.4 | 1.4 | 16.2 | x | -18.0
CCC(C)c1ccc(Nc2ncccc2C#N)cc1 (stereo not given) | 80.8* | -0.3 | x | 49.2 | -8.3
O=C(Oc1ccc(/C=N/NC(=O)c2ccccc2F)cc1)c1ccccc1 | 46.6* | -3.7 | 13.2 | 47.0 | -7.7
COc1ccc(C(=O)COc2ccccc2C#N)cc1 | x | 4.1 | 46.3* | x | x
O=C(CSc1nncs1)Nc1ccc(N2CCCCC2)cc1 | 56.7* | -1.5 | 13.5 | 24.5 | -14.0
Cc1nnc(N(C)C(=O)c2cccnc2)s1 | -8.4 | 5.9 | -6.0 | 7.1 | 86.6*
CC1CCCN(c2sc(S(C)(=O)=O)nc2S(=O)(=O)c2ccc(Cl)cc2)C1 (stereo not given) | 5.2 | 9.9 | -2.2 | -13.3 | -11.2
O=C1CC(c2ccccc2)=Nc2ccccc2N1 | 12.1 | 4.1 | 1.5 | 11.7 | 28.6
COCC#Cc1ccc2c(c1)O[C@@H](CN(C)Cc1ccccc1F)[C@H](C)CN([C@H](C)CO)S2(=O)=O | -0.5 | x | x | x | -44.5
CCN(CC)c1ccc(/C=N/n2nnnc2N)c(O)c1 | 44.4* | -3.5 | x | 20.5 | -10.8
CCC(=O)C1CCCN(C(=O)CCc2nnc(-c3ccc(C(C)=O)s3)o2)C1 (stereo not given) | 82.6* | -19.0 | 21.5 | 49.0 | 7.4
CCCc1cc(-c2ccc3c(c2)COc2c4ccccc4nn2-3)on1 | -8.0 | -7.1 | 35.5* | u | -2.5
O=C(Nc1ccc2c(c1)[C@@H]1C[C@H](CC(=O)N3CCOCC3)O[C@@H](CO)[C@@H]1O2)NC1CCCCC1 | -4.2 | x | x | x | -2.7
c1ccc2c3n(nc2c1)CCCCO3 | 8.7 | -1.3 | 1.0 | 6.1 | 1.3
O=C(OCCc1ccccc1)c1cc(O)c(O)c(O)c1 | -9.4 | 4.3 | 51.3* | 41.8 | 14.3
SMILES | esBAF inh | Rtt109 HAT inh | Wnt bcat act | MITF TRPM1 HTS | C2C12 statin
Cc1ccnc(NC(=O)C2CC(=O)N(c3ccc4c(c3)OCCO4)C2)c1 (stereo not given) | -24.9 | 6.6 | 46.1* | 99.1* | 1.8
COc1cc(C2Nc3ccc4ncccc4c3C3=C2C(=O)CCC3)cc(OC)c1OC (stereo not given) | x | 1.9 | -0.6 | -1.3 | x
C[C@H]1CN([C@@H](C)CO)S(=O)(=O)c2ccc(C3=CCCCC3)cc2O[C@H]1CN(C)CC1CC1 | x | x | x | x | -42.6
COc1ccccc1-c1cc(C(F)(F)F)nc(S(=O)(=O)CCCC(=O)N2CCCCC2C)n1 (stereo not given) | -12.4 | 1.3 | -21.7 | -90.5 | 84.0*
Cc1cccc2nc(CSc3ccc(Cl)cc3)cn12 | 75.7* | 2.0 | 13.2 | 101.1* | -11.7
CCSc1nnc(SCC(=O)NC2CCCCC2)s1 | -9.9 | -2.8 | -2.7 | -4.0 | 7.7
O=C(Nc1ccc(F)cc1F)Nc1sccc1-c1nc2ccccc2s1 | -1.8 | 10.6 | 0.2 | x | -7.2
O=C(COC(=O)/C=C/c1cccc(F)c1)Nc1ncccn1 | x | -0.3 | 0.9 | 10.8 | x
O=c1[nH]c2ccccc2nc1Cc1ccccc1 | -8.2 | 2.4 | -1.6 | 1.7 | 0.2
O=C(O)c1c[nH]c2ccc(S(=O)(=O)N3CCOCC3)cc12 | -0.6 | -5.3 | 0.6 | -4.5 | 107.1*
Cc1ccc2cc(C#N)c(SCC(=O)N3CCCC3)nc2c1 | 9.3 | 10.9 | 32.8* | 66.9 | 7.3
CC(C)c1[nH]nc2c1C(c1ccco1)C(C#N)=C(N)O2 (stereo not given) | x | -7.9 | -1.4 | -2.1 | x
CCCNC(=O)N1C[C@H](C)[C@H](OC)CN(C)C(=O)c2ccc(NS(=O)(=O)CC(F)(F)F)cc2OC[C@H]1C | -4.1 | x | x | x | -10.1
Cc1cc(C)c2c(N)c(C(=O)NCC3CCCCC3)sc2n1 | 7.7 | -4.5 | -3.7 | 88.5* | -0.7
Cc1ccnc(NC(=O)c2ccc(S(=O)(=O)N3CCC(C)CC3)cc2)c1 | x | 9.9 | 36.3* | 97.4* | x
CC(NC(=O)Nc1ccc2c(c1)OCO2)C1CCCO1 (stereo not given) | 33.5 | -4.3 | x | 37.9 | 9.1
Cc1cccc(NC(=O)c2ccc3c(c2)OCCO3)c1C | 54.7* | -7.5 | 5.7 | 113.0* | 2.9
COc1ccccc1-c1cc(C(F)(F)F)nc(S(=O)(=O)CCCC(=O)NC(C)C)n1 | x | -2.2 | x | -85.2 | x
Cc1cc(C)n(-c2nc(-c3ccc(Cl)cc3)cs2)n1 | 51.4* | 8.7 | -0.5 | 36.0 | -13.7
CO[C@@H]1CN(C)C(=O)c2cc(NC(=O)c3ccccc3F)ccc2OC[C@H](C)N(C(=O)c2ccccc2F)C[C@@H]1C | -1.3 | x | x | x | 0.2
C[C@@H]1CCCCO[C@H](CN(C)Cc2ccc(C(F)(F)F)cc2)[C@H](C)CN([C@H](C)CO)C(=O)c2cc(NS(=O)(=O)c3cccs3)ccc2O1 | 4.7 | x | x | x | -60.3
COc1ccc(NC(=O)N2C[C@@H](O)COC[C@@H]3O[C@H](CC(=O)NC4Cc5ccccc5C4)CC[C@H]32)cc1 | -0.8 | x | x | x | 5.4
O=C(Nc1nnc(Cc2ccc(F)cc2)s1)Nc1ccccc1F | 8.1 | -6.5 | 6.4 | 14.5 | 2.0
O=S(=O)(c1ccccc1)N1CCCCN2[C@@H](CO)[C@@H](c3ccc(-c4ccccc4F)cc3)[C@@H]2C1 | -3.3 | x | x | x | 13.3
O=C(NCCN1CCOCC1)c1c[nH]c2ccc(S(=O)(=O)N3CCOCC3)cc2c1=O | x | 11.1 | x | 4.2 | x
OC(CSc1ccccc1Cl)CN1CCN(c2ccccc2F)CC1 (stereo not given) | 0.3 | 2.6 | x | 3.5 | 3.7
O=S(=O)(c1ccc(NC(=S)Nc2ccc3c(c2)OCO3)cc1)N1CCOCC1 | 44.6* | 0.0 | x | 5.5 | 1.4
